Results taken from the supplement of paper PMC7695840.
Counter-ions that a name gives are not always drawn.

Experiments:
[1] = tested on: Staphylococcus aureus MW2 delta-mecA (mecA-); assay: normalized GFP fluorescence (growth of mecA- strain) (fraction of control range); higher = more growth of mecA- strain; settings: compound concentration: 150 uM; cefoxitin: subinhibitory; fluorescent label: GFP
Outline: (§1)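 Two pre-induced S. aureus MW2 strains, one with the gene labeled by DsRed and one lacking it labeled by GFP, were mixed 1:1 in LB with a subinhibitory antibiotic dose set daily. The mix went at 5 µL/well onto 150 μM compound (1.5% DMSO) in 1536-well plates, single replicate, and grew unshaken 20 h at 37 °C, 90% humidity. DsRed (540/590) and GFP (485/520) values were scaled per plate between single-strain control medians, and plates with high untreated ratios or rows with DsRed/GFP >10 were left out.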

[2] = tested on: Staphylococcus aureus MW2 (mecA+); assay: normalized DsRed fluorescence (growth of mecA+ strain) (fraction of control range); higher = more growth of mecA+ strain; settings: compound concentration: 150 uM; cefoxitin: subinhibitory; fluorescent label: DsRed
Outline: as §1

CC(=O)NS(=O)(=O)c1ccc(N)cc1
normalized GFP fluorescence [1]: 0.792
normalized DsRed fluorescence [2]: 0.694

CCCCOc1ccc(CC(=O)NO)cc1 [Bufexamac]
normalized GFP fluorescence [1]: 0.312
normalized DsRed fluorescence [2]: 0.828

NCC(=O)CCC(=O)O
normalized GFP fluorescence [1]: 0.315
normalized DsRed fluorescence [2]: 1.12

CC(C)Cc1ccc(C(C)C(=O)O)cc1 (configuration not stated)
normalized GFP fluorescence [1]: 0.142
normalized DsRed fluorescence [2]: 0.294

O=C(O)c1cc(/N=N/c2ccc(S(=O)(=O)Nc3ccccn3)cc2)ccc1O [Sulfasalazine (Azulfidine)]
normalized GFP fluorescence [1]: 0.311
normalized DsRed fluorescence [2]: 0.584

Cc1ccc(=O)n(-c2ccccc2)c1 [Pirfenidone]
normalized GFP fluorescence [1]: 0.368
normalized DsRed fluorescence [2]: 0.778

CCOC(=O)[C@H](CCc1ccccc1)N[C@H]1CCc2ccccc2N(CC(=O)O)C1=O
normalized GFP fluorescence [1]: -0.00401
normalized DsRed fluorescence [2]: 1.44

CC(=O)[C@H]1CC[C@H]2[C@@H]3C=CC4=CC(=O)CC[C@@]4(C)[C@@H]3CC[C@]12C
normalized GFP fluorescence [1]: 0.56
normalized DsRed fluorescence [2]: 0.456

CNNCc1ccc(C(=O)NC(C)C)cc1
normalized GFP fluorescence [1]: 0.425
normalized DsRed fluorescence [2]: 0.606

NC[C@H]1CC[C@H](C(=O)O)CC1
normalized GFP fluorescence [1]: 0.867
normalized DsRed fluorescence [2]: 0.725

Cc1ccccc1C(=O)Nc1ccc(C(=O)N2CCCC(O)c3cc(Cl)ccc32)c(C)c1 (configuration not stated)
normalized GFP fluorescence [1]: 0.188
normalized DsRed fluorescence [2]: 0.541

O=C(CCCN1CCC(O)(c2ccc(Cl)cc2)CC1)c1ccc(F)cc1
normalized GFP fluorescence [1]: 0.45
normalized DsRed fluorescence [2]: 1.19

CC(C)(C)NCC(O)COc1cccc2c1CC(O)C(O)C2 (configuration not stated)
normalized GFP fluorescence [1]: 0.721
normalized DsRed fluorescence [2]: 0.671

CCN(CC)C(=O)c1cccnc1
normalized GFP fluorescence [1]: 0.263
normalized DsRed fluorescence [2]: 0.829

C[C@@H]1O[C@@H](OC[C@H]2O[C@@H](Oc3c(-c4ccc(OCCO)c(OCCO)c4)oc4cc(OCCO)cc(O)c4c3=O)[C@H](O)[C@@H](O)[C@@H]2O)[C@H](O)[C@H](O)[C@H]1O [Troxerutin]
normalized GFP fluorescence [1]: 0.934
normalized DsRed fluorescence [2]: 0.471

C#C[C@]1(O)CC[C@H]2[C@@H]3CCc4cc(O)ccc4[C@H]3CC[C@@]21C [Ethinyl Estradiol]
normalized GFP fluorescence [1]: 0.246
normalized DsRed fluorescence [2]: 0.449

CC1=CC(=O)c2ccccc2C1=O
normalized GFP fluorescence [1]: 0.0466
normalized DsRed fluorescence [2]: 0.307

CN(Cc1cc(Br)cc(Br)c1N)C1CCCCC1
normalized GFP fluorescence [1]: 0.459
normalized DsRed fluorescence [2]: 0.919

C[C@@H]1[C@H](O)[C@@H](C)/C=C/C=C/C=C/C=C/C=C/C=C/C=C/[C@H](O[C@@H]2O[C@H](C)[C@@H](O)[C@H](N)[C@@H]2O)C[C@@H]2O[C@](O)(C[C@@H](O)C[C@@H](O)[C@H](O)CC[C@@H](O)C[C@@H](O)CC(=O)O[C@H]1C)C[C@H](O)[C@H]2C(=O)O
normalized GFP fluorescence [1]: 0.269
normalized DsRed fluorescence [2]: 0.735

NS(=O)(=O)c1cc2c(cc1Cl)NC(C1CC3C=CC1C3)NS2(=O)=O (configuration not stated)
normalized GFP fluorescence [1]: 0.463
normalized DsRed fluorescence [2]: 0.69

Clc1ccc(C(Cn2ccnc2)OCc2c(Cl)cccc2Cl)c(Cl)c1 (configuration not stated) [Isoconazole nitrate (Travogen)]
normalized GFP fluorescence [1]: -0.00251
normalized DsRed fluorescence [2]: 0.00958

CCCc1nc(C)c2c(O)nc(-c3cc(S(=O)(=O)N4CCN(CC)CC4)ccc3OCC)nn12
normalized GFP fluorescence [1]: 0.68
normalized DsRed fluorescence [2]: 0.461

OC[C@H]1O[C@H]([S-])[C@H](O)[C@@H](O)[C@@H]1O.[Au+]
normalized GFP fluorescence [1]: 0.232
normalized DsRed fluorescence [2]: 0.538

CSCC[C@H](NC(=O)[C@H](Cc1c[nH]c2ccccc12)NC(=O)CCNC(=O)OC(C)(C)C)C(=O)N[C@@H](CC(=O)O)C(=O)N[C@@H](Cc1ccccc1)C(N)=O
normalized GFP fluorescence [1]: 0.461
normalized DsRed fluorescence [2]: 0.68

Cn1c(=O)c2[nH]cnc2n(C)c1=O [Aminophylline (Truphylline)]
normalized GFP fluorescence [1]: 0.38
normalized DsRed fluorescence [2]: 1.18

O=C1Cc2cc(CCN3CCN(c4nsc5ccccc45)CC3)c(Cl)cc2N1
normalized GFP fluorescence [1]: 0.33
normalized DsRed fluorescence [2]: 0.989

O=C1C(CC[S+]([O-])c2ccccc2)C(=O)N(c2ccccc2)N1c1ccccc1 (configuration not stated)
normalized GFP fluorescence [1]: 0.525
normalized DsRed fluorescence [2]: 0.445

COc1ccc(CCN(C)CCCC(C#N)(c2ccc(OC)c(OC)c2)C(C)C)cc1OC (configuration not stated)
normalized GFP fluorescence [1]: 0.734
normalized DsRed fluorescence [2]: 0.717

NS(=O)(=O)c1cc2c(cc1Cl)NC(C(Cl)Cl)NS2(=O)=O (configuration not stated)
normalized GFP fluorescence [1]: 0.381
normalized DsRed fluorescence [2]: 0.814

CC(C)Cn1cnc2c(N)nc3ccccc3c21
normalized GFP fluorescence [1]: 0.18
normalized DsRed fluorescence [2]: 1.09

CN(CCOc1ccc(NS(C)(=O)=O)cc1)CCc1ccc(NS(C)(=O)=O)cc1 [Dofetilide (Tikosyn)]
normalized GFP fluorescence [1]: 0.244
normalized DsRed fluorescence [2]: 1.28

CO[C@H]1O[C@@H]2O[C@@]3(C)CC[C@H]4[C@H](C)CC[C@@H]([C@H]1C)[C@@]24OO3
normalized GFP fluorescence [1]: 0.327
normalized DsRed fluorescence [2]: 1.13

O=P(O)(O)C(O)(Cc1cccnc1)P(=O)(O)O [Risedronic acid (Actonel)]
normalized GFP fluorescence [1]: 0.68
normalized DsRed fluorescence [2]: 0.671

COc1ccccc1OCC(O)CO (configuration not stated)
normalized GFP fluorescence [1]: 0.274
normalized DsRed fluorescence [2]: 0.991

CC1(C)O[C@@H]2C[C@H]3[C@@H]4CCC5=CC(=O)C=C[C@]5(C)[C@@]4(F)[C@@H](O)C[C@]3(C)[C@]2(C(=O)CO)O1
normalized GFP fluorescence [1]: 0.603
normalized DsRed fluorescence [2]: 0.613

CCCN[C@H]1CCc2nc(N)sc2C1 [Pramipexole dihydrochloride monohydrate]
normalized GFP fluorescence [1]: 0.713
normalized DsRed fluorescence [2]: 0.597
